Laboratory results: PubChem BioAssay
For some of these results: Potency and affinity values are given separately. The source made the active and inactive calls. Unless noted, no rule for the calls is given here.

Experiments:
[1] = antimalarial activity against Dd2 strain (AID 2302;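 active = growth inhibition above 50% at the single 2 µM test dose, taken to imply half-maximal potency below 2 µM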;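 also: 0% = DMSO untreated growth and 100% = chloroquine plus artemisinin killed control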); details: P. falciparum Dd2 in RBCs, LDH growth readout, 72 h; at 2 µM; hits give high values
[2] = human hepatoma cell viability loss – ATP luminescence, cytotoxicity control for P. falciparum antimalarial project, primary screen (AID 2303;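 active = inhibition above 50%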;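 also: 0% = DMSO wells and 100% = digitonin-killed cells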); details: HepG2 viability, 24-48 h, at 10 µM, hits give high values
[3] = target: L-lactate dehydrogenase (Plasmodium falciparum (isolate CDC / Honduras)) (UniProt Q27743); test: PfLDH activity inhibition – cell lysate, 3D7 strain, counter-screen for P. falciparum growth inhibition project (AID 2304);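 also: 0% = vehicle and 100% = reference inhibitor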; details: P. falciparum 3D7 crude extract, LDH APAD/NBT absorbance; at 2 µM; hits give high values
L-lactate dehydrogenase (Plasmodium falciparum (isolate CDC / Honduras)), sequence (Q27743 whole entry, looked up): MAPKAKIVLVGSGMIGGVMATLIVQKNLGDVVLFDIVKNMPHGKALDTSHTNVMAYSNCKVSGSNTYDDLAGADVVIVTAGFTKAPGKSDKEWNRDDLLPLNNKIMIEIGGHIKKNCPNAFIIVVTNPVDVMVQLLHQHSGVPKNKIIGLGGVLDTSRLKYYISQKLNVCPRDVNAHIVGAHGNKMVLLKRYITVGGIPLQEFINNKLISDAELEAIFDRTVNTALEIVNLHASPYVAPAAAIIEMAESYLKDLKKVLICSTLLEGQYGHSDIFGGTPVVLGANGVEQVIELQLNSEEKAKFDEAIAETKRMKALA

[4] = inhibition of 3D7 malaria parasite growth – strain 3D7 (AID 2306);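 also: 0% = DMSO wells and 100% = chloroquine plus artemisinin control wells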; details: P. falciparum 3D7 erythrocytic growth, LDH absorbance, 72 h; at 2 µM; hits give high values
[5] = target: Calcium-dependent protein kinase 1 (Plasmodium falciparum (isolate 3D7)) (UniProt P62344); test: PfCDPK1 kinase inhibitors, biochemical, TCAMS library (AID 1159585; cut-off not given, nearly all actives have IC50 up to about 0.98 µM;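 also: inhibitors leave more ATP so luminescence rises with inhibition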); details: recombinant PfCDPK1, Kinase-Glo ATP depletion luminescence
Calcium-dependent protein kinase 1 (Plasmodium falciparum (isolate 3D7)), sequence (P62344 whole entry, looked up): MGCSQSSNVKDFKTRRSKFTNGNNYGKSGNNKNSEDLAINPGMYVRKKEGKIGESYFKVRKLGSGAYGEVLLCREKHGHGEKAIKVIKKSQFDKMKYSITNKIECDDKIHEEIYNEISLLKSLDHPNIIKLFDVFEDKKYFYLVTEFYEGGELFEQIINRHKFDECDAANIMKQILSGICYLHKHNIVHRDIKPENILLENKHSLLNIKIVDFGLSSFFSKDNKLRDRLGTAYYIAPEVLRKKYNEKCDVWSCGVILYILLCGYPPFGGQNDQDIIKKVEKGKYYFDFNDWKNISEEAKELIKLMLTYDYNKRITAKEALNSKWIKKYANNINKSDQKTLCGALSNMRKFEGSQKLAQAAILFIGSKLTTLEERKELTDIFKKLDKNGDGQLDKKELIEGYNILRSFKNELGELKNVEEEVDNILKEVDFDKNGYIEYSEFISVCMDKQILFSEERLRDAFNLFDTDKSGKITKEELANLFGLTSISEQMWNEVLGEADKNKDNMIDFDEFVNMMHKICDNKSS

[6] = target: Plasmodium falciparum protein kinase 6 (PK6, PF3D7_1337100) (UniProt Q8IDW1); test: PfPK6 kinase inhibitors, biochemical, TCAMS library (AID 1159586); details: recombinant PfPK6, Kinase-Glo ATP depletion luminescence
Plasmodium falciparum protein kinase 6 (PK6, PF3D7_1337100), sequence (Q8IDW1 1-305): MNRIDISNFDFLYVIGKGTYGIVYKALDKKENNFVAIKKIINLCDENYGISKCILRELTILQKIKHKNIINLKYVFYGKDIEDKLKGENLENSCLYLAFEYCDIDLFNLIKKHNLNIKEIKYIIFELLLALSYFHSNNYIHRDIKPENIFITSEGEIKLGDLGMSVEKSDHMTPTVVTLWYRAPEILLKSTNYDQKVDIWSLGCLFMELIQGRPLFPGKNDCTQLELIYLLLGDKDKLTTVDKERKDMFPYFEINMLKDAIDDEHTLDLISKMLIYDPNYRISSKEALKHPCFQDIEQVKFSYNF

[7] = target: Protein kinase 7 (PK7), Plasmodium falciparum 3D7 (PF3D7_0213400) (UniProt Q7YTF7); test: inhibition of Plasmodium PK7 catalytic activity – biochemical, TCAMS antimalarial set, Kinase-Glo luminescence (AID 1159587); details: recombinant PfPK7, Kinase-Glo ATP depletion luminescence
Protein kinase 7 (PK7), Plasmodium falciparum 3D7 (PF3D7_0213400), sequence (Q7YTF7 1-343): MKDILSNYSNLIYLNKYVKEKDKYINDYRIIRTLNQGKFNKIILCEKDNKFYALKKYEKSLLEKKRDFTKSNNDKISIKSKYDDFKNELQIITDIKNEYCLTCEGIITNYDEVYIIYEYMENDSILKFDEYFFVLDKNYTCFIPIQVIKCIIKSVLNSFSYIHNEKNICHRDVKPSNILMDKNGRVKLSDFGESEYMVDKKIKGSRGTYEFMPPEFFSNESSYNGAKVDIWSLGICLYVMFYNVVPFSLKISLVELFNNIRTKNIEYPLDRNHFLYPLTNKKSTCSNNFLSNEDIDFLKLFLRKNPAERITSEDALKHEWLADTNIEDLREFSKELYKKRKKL

[8] = target: Calcium-dependent protein kinase 4 (Plasmodium falciparum (isolate 3D7)) (UniProt Q8IBS5); test: PfCDPK4 kinase inhibitors, biochemical, TCAMS library (AID 1159588; cut-off not given, nearly all actives have IC50 up to about 0.91 µM); details: recombinant PfCDPK4, Kinase-Glo ATP depletion luminescence
Calcium-dependent protein kinase 4 (Plasmodium falciparum (isolate 3D7)), sequence (Q8IBS5 whole entry, looked up): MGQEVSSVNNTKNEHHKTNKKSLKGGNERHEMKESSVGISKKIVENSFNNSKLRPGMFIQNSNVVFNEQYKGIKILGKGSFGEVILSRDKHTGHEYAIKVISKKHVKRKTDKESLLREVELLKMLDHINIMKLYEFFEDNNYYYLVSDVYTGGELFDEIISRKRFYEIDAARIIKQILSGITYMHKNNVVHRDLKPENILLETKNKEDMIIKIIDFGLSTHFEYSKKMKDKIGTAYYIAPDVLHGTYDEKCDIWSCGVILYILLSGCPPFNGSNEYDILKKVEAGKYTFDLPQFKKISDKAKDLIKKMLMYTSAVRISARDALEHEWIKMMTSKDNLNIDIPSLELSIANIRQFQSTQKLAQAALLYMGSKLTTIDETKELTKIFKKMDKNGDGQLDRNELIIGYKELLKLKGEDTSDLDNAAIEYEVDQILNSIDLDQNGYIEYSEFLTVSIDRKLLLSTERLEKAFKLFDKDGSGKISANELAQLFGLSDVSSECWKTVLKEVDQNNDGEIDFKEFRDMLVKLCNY

Cc1cccc2[nH]c(-c3cccc(-c4cccc(NC(=O)Nc5ccc(Cl)cc5)c4)c3)nc12
active: growth inhibition [1] 94% | growth inhibition [4] 100%
inactive: inhibition [2] 23% | inhibition [3] -2% | outcome [5] | outcome [6] | outcome [7] | outcome [8]

CNC(=O)c1cnc(Nc2ccc(OCC(O)CN(C)C)cc2)nc1Nc1cccc([N+](=O)[O-])c1 (stereo not given)
active: growth inhibition [1] 94% | inhibition [2] 52% | growth inhibition [4] 100%
inactive: inhibition [3] -1% | outcome [5] | outcome [6] | outcome [7] | outcome [8]

Cc1ccc(NC(=O)c2ccc(N3CCC(c4ccccc4C)CC3)nc2)cc1
inactive: inhibition [2] 49% | inhibition [3] 3% | outcome [5] | outcome [6] | outcome [7] | outcome [8]
active: growth inhibition [1] 72% | growth inhibition [4] 83%

CCCC(C)NC(=O)c1cnn(-c2ccc(C(C)(C)C)cc2)c1OCc1ccc(Br)cc1 (stereo not given)
active: growth inhibition [1] 64% | growth inhibition [4] 84%
inactive: inhibition [2] 17% | inhibition [3] 0% | outcome [5] | outcome [6] | outcome [7] | outcome [8]

CCNc1cc(C(=O)N[C@@H](Cc2ccccc2)[C@H](O)CNC(C)(C)CSCC(C)C)cc(N2CCCC2=O)c1
active: growth inhibition [1] 97% | growth inhibition [4] 101%
inactive: inhibition [2] -20% | inhibition [3] -7% | outcome [5] | outcome [6] | outcome [7] | outcome [8]

CCNc1cc(C(=O)N[C@@H](Cc2ccccc2)[C@H](O)CNC(C)(C)CCCC(C)C)cc(N2CCCC2=O)c1
inactive: inhibition [2] -12% | inhibition [3] -1% | outcome [5] | outcome [6] | outcome [7] | outcome [8]
active: growth inhibition [1] 81% | growth inhibition [4] 100%

Nc1c2ccccc2nc2ccc(Cl)cc12
active: growth inhibition [1] 100% | inhibition [2] 55% | growth inhibition [4] 101%
inactive: inhibition [3] 6% | outcome [5] | outcome [6] | outcome [7] | outcome [8]

FC(F)(F)c1cccc(CNC2CCN(CC3CCCCC3)CC2)c1
active: growth inhibition [4] 101%
inactive: growth inhibition [1] 12% | inhibition [2] 0% | inhibition [3] 0% | outcome [5] | outcome [6] | outcome [7] | outcome [8]

C=CCc1cc(Br)ccc1OCCCOc1c(N)nc(N)nc1N
active: growth inhibition [4] 92%
inactive: growth inhibition [1] 0% | inhibition [2] 47% | inhibition [3] 4% | outcome [5] | outcome [6] | outcome [7] | outcome [8]

O=C1COC2(CN1C1CCN(Cc3ccc(O)cc3Cl)C1)c1ccccc1-c1ccccc12 (stereo not given)
inactive: inhibition [2] 10% | inhibition [3] -1% | outcome [5] | outcome [6] | outcome [7] | outcome [8]
active: growth inhibition [1] 70% | growth inhibition [4] 82%

Cc1cc(C)c(CON2C(N)=NC(N)=NC2(C)C)cc1C
inactive: inhibition [3] 2% | outcome [5] | outcome [6] | outcome [7] | outcome [8]
active: growth inhibition [1] 93% | inhibition [2] 65% | growth inhibition [4] 92%

CC1(C)CCCC(=Cc2ccc(Br)cc2)C1(O)Cn1ccnc1 (stereo not given)
inactive: inhibition [2] 7% | inhibition [3] 0% | outcome [5] | outcome [6] | outcome [7] | outcome [8]
active: growth inhibition [1] 69% | growth inhibition [4] 99%

Cc1nn(CC(C)C)c2sc(C(=O)N3CCN(S(=O)(=O)c4ccc(C#N)cc4)CC3)cc12
active: growth inhibition [1] 99% | growth inhibition [4] 99%
inactive: inhibition [2] 14% | inhibition [3] -2% | outcome [5] | outcome [6] | outcome [7] | outcome [8]

COc1ccc(CNCc2cccc(-c3ccc(-c4nc5c(C)cccc5[nH]4)cc3)c2)cc1
inactive: inhibition [2] 23% | inhibition [3] 7% | outcome [5] | outcome [6] | outcome [7] | outcome [8]
active: growth inhibition [1] 70% | growth inhibition [4] 101%

Fc1ccc2c(NN=Cc3ccc(Cl)cc3)ccnc2c1
active: growth inhibition [1] 99% | growth inhibition [4] 101%
inactive: inhibition [2] 7% | inhibition [3] -1% | outcome [5] | outcome [6] | outcome [7] | outcome [8]

O=C(NCCc1ccccc1F)c1ccc(N2CCN(c3ccncc3)CC2)cn1
inactive: growth inhibition [1] 18% | inhibition [2] 8% | inhibition [3] -2% | outcome [5] | outcome [6] | outcome [7] | outcome [8]
active: growth inhibition [4] 93%

Clc1ccc(-c2cnc3ccc(NCc4ccncc4)nn23)cc1
inactive: inhibition [2] 25% | inhibition [3] 2% | outcome [5] | outcome [6] | outcome [7] | outcome [8]
active: growth inhibition [1] 98% | growth inhibition [4] 98%

Cc1cc(N[C@@H](Cc2ccccc2)C(=O)NCCOc2ccccc2)nc(Nc2ccccc2)n1
active: growth inhibition [1] 63% | growth inhibition [4] 100%
inactive: inhibition [2] 2% | inhibition [3] -2% | outcome [5] | outcome [6] | outcome [7] | outcome [8]

COc1ccc2ccccc2c1CNCCCCCCNCc1c(OC)ccc2ccccc12
active: inhibition [2] 99% | growth inhibition [4] 101%
inactive: growth inhibition [1] 35% | inhibition [3] -2% | outcome [5] | outcome [6] | outcome [7] | outcome [8]

COc1ccc2nccc([C@@H](O)CNCCCN(C)CCOc3cc(F)cc(F)c3)c2c1
active: growth inhibition [1] 58% | growth inhibition [4] 99%
inactive: inhibition [2] 11% | inhibition [3] -1% | outcome [5] | outcome [6] | outcome [7] | outcome [8]
